Source: PubChem BioAssay AID1851 (National Center for Advancing Translational Sciences (NCATS), 2009)
Among all 16,000 compounds or so, about 5,100 (32%) were called active. About 25% were inconclusive and are not listed. This is one part of the list. Values without a mark were called inactive. The call rests on the fitted dose curve; in most records, active means well fitted curve in the direction sought with a large enough effect; inconclusive means small, poorly fitted or top-dose-only effect, or effect the other way; inactive means no such curve, though single readings can be large or run the other way.

These compounds were tested against Cytochrome P450 3A4 (Homo sapiens) (UniProt P08684) (assay: Cytochrome panel assay with activity outcomes). Conditions: recombinant CYP, pro-luciferin dealkylation, luminescence, p450-cyp3a4; series mostly up to 57.1 µM; activity, negative = inhibition: at the top concentration.
On the % scale 0 is the no-effect control and ±100 the full control effect.

Chain of Cytochrome P450 3A4 (Homo sapiens) (P08684 whole entry, looked up): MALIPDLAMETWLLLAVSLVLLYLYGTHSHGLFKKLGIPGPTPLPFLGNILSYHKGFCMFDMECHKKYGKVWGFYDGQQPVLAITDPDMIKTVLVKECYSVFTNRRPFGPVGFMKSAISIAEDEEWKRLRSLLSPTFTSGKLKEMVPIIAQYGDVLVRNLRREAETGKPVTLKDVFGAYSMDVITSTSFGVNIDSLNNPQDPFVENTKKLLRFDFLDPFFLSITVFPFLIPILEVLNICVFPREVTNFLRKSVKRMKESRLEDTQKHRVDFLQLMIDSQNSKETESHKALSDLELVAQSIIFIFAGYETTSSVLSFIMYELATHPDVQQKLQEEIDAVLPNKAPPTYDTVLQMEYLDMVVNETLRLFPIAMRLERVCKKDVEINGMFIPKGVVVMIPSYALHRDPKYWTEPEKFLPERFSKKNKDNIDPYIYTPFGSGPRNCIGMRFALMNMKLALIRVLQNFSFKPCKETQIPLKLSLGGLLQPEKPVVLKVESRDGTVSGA

Question: For O=C(c1ccc(Cl)c(Cl)c1)c1cc(-c2ccccn2)c(N2CCOCC2)s1, which AC50 is on record?
Answer: 14.1 µM (active)

Question: Cc1cnc(CNc2ncnc3ccc(-c4ccccc4C)cc23)cn1 was tested. Which AC50 did it give?
Answer: 3.98 µM (active)

Question: With CC(=O)NNC(=O)C(O)(c1ccccc1)c1ccccc1 as the compound, how does the “activity, negative = inhibition” value read?
Answer: -2.75%

Question: For CC(=O)Nc1ccc2c(c1)OCCOCCOc1cc(NC(C)=O)ccc1OCCOCCOCCO2, which “activity, negative = inhibition” value is on record?
Answer: -17.9%

Question: Which AC50 does the source give for COc1cccc(-c2nccc(NCc3ccccc3)n2)c1 here?
Answer: 3.98 µM (active)

Question: Which AC50 does the source give for COc1ccc2[nH]cc(CCNc3ncncc3-c3cccc(NS(C)(=O)=O)c3)c2c1 here?
Answer: 0.398 µM (active)

Question: With CC(C)CO/N=C1/C[C@@H](O)[C@@H](O)[C@@H]2[C@@H]3C(=O)N(C[C@@H]4CCCO4)C(=O)[C@H]3CC[C@@H]12 as the compound, how does the “activity, negative = inhibition” value read?
Answer: -19.4% [at 11.4 µM]

Question: With O=C(O)CCC(=O)Nc1ccc(C(=O)N2CCCCC2)cc1 as the compound, how does the “activity, negative = inhibition” value read?
Answer: -1.59%

Question: With COc1ccc2c(c1)CCc1sc(NC(=O)c3ccc(C)cc3)nc1-2 as the compound, how does the AC50 read?
Answer: 10 µM (active)

Question: O=c1c(CCc2ccccc2)nc2cncnc2n1Cc1ccc(F)cc1 was tested. Which AC50 did it give?
Answer: 3.16 µM (active)

Question: Which activity, negative = inhibition does the source give for CCC1=C(C)CN(C(=O)NCCc2ccc(S(=O)(=O)NC(=O)NC3CCC(C)CC3)cc2)C1=O (stereo not given) here?
Answer: -25.9% [at 25.6 µM]

Question: Which AC50 does the source give for COc1ccc(-c2cc(C3CCN(c4cc(Cl)nc(N)n4)CC3)[nH]n2)cc1 here?
Answer: 28.2 µM (active)

Question: With CN(CC(=O)O)Cc1c(O)c(Cl)cc(Cl)c1Cl as the compound, how does the activity, negative = inhibition read?
Answer: -14.8% [at 11.4 µM]

Question: For COC(=O)c1ccc(NC(=O)c2ccccc2NS(=O)(=O)c2ccccc2)cc1, which AC50 is on record?
Answer: 7.94 µM (active)

Question: For C=CCNC(=O)c1ccc2nc(-c3ccccc3)c(-c3ccccc3)nc2c1, which AC50 is on record?
Answer: 7.08 µM (active)

Question: With Cn1c(Oc2ccccc2)c(C=O)c2ccccc21 as the compound, how does the “activity, negative = inhibition” value read?
Answer: 9.35%

Question: With NC(N)=NC(N)=Nc1c(F)c(F)c(F)c(F)c1F as the compound, how does the activity, negative = inhibition read?
Answer: -1.13% [at 11.4 µM]

Question: How did the activity, negative = inhibition turn out when O=C(O)C(Cl)(c1ccccc1)c1ccccc1 was run?
Answer: -5.68% [at 11.4 µM]

Question: For O=C1NCCc2c1[nH]c1ccccc21, which activity, negative = inhibition is on record?
Answer: 17.8% [at 2.29 µM]

Question: With NS(=O)(=O)c1cc2c(cc1Cl)N[C@@H](C(Cl)Cl)NS2(=O)=O as the compound, how does the activity, negative = inhibition read?
Answer: -10% [at 25.6 µM]

Question: How did the activity, negative = inhibition turn out when O=C(O)c1nn(-c2ccccc2-c2n[nH]c(=O)[nH]c2=O)c(=O)[nH]c1=O was run?
Answer: -2.84% [at 11.4 µM]

Question: For O=C(O)c1[nH]c2c([N+](=O)[O-])cc([N+](=O)[O-])cc2c1C(=O)O, which activity, negative = inhibition is on record?
Answer: 3.73% [at 11.4 µM]

Question: O=S(=O)(O)c1ccc2cc(N=Nc3cc(S(=O)(=O)O)c4cccnc4c3O)ccc2c1 was tested. Which activity, negative = inhibition did it give?
Answer: -6.99% [at 11.4 µM]

Question: With CN1CCN(C(c2ccccc2)c2ccccc2)CC1 as the compound, how does the activity, negative = inhibition read?
Answer: 0.509% [at 25.6 µM]

Question: Cc1ccc(C(=O)Nc2ccccc2Oc2ccccc2)cc1[N+](=O)[O-] was tested. Which “activity, negative = inhibition” value did it give?
Answer: -22.4%

Question: How did the “activity, negative = inhibition” value turn out when N#Cc1cccc(-c2ccc3ncnc(NC4CCNCC4)c3c2)c1 was run?
Answer: -28.7%

Question: How did the “activity, negative = inhibition” value turn out when CC(=O)Nc1ccc([N+](=O)[O-])cn1 was run?
Answer: 3.23%

Question: O=S(=O)(c1ccccc1)N1CCC[C@@]2(CCN(Cc3nccs3)C2)C1 was tested. Which AC50 did it give?
Answer: 3.16 µM (active)

Question: CCCCNC(=S)NNC(=O)c1sccc1C was tested. Which activity, negative = inhibition did it give?
Answer: 1.58% [at 2.29 µM]

Question: Which AC50 does the source give for Clc1ccccc1-c1nc(NCCN2CCOCC2)c2ccccc2n1 here?
Answer: 15.8 µM (active)

Question: Which AC50 does the source give for O=C(NCc1ccc(Cl)cc1)c1ccc(Cl)cc1[N+](=O)[O-] here?
Answer: 12.6 µM (active)

Question: Which “activity, negative = inhibition” value does the source give for C=CC[N+]1(CC#CCOC(c2ccccc2)c2ccccc2)CCOCC1 here?
Answer: -28.5%

Question: For COc1cc(C)ccc1OCCCOc1ccccc1Br, which activity, negative = inhibition is on record?
Answer: 3.33% [at 2.29 µM]

Question: With O=[N+]([O-])c1cccnc1NCCNc1ncc(C(F)(F)F)cc1Cl as the compound, how does the AC50 read?
Answer: 12.6 µM (active)

Question: Which AC50 does the source give for O=C(Nc1cccc(F)c1)N1CCCC2(CCN(C(=O)c3cnccn3)CC2)C1 here?
Answer: 12.6 µM (active)

Question: Which AC50 does the source give for N#Cc1cccc(-c2nccc(NCc3ccccc3)n2)c1 here?
Answer: 12.6 µM (active)

Question: With Cc1cccc(N2CCN(C(=O)CSCc3c(C)noc3C)CC2)c1C as the compound, how does the AC50 read?
Answer: 3.98 µM (active)

Question: For COCCn1c(=O)c(C)nc2cncnc21, which AC50 is on record?
Answer: 12.6 µM (active)

Question: Which AC50 does the source give for CCOC(=O)c1c(NC(=O)Cn2cc([N+](=O)[O-])cn2)sc2c1CCC2 here?
Answer: 10 µM (active)

Question: With CN(Cc1ccco1)c1ncnc2ccc(-c3cccc(NS(C)(=O)=O)c3)cc12 as the compound, how does the AC50 read?
Answer: 5.01 µM (active)

Question: Which AC50 does the source give for COc1ccc(/C=C(/C(=O)Nc2ccccc2C(=O)NC(C)C)c2ccccc2)cc1 here?
Answer: 11.2 µM (active)

Question: c1c[nH]c(CN2CCN(Cc3ncc[nH]3)CC2)n1 was tested. Which activity, negative = inhibition did it give?
Answer: -22.2% [at 11.4 µM]

Question: For CCCc1cc2c(=O)c(-c3ccc4c(c3)OCCO4)coc2cc1OC(=O)c1ccco1, which activity, negative = inhibition is on record?
Answer: 9.62% [at 2.29 µM]

Question: CCOC(=O)C1CCN(C(=O)c2ccccc2NC(C)=O)CC1 was tested. Which “activity, negative = inhibition” value did it give?
Answer: -0.79%

Question: With COC(=O)c1ccc(N2CCN(CC(=O)c3ccc(-c4ccccc4)cc3)CC2)c([N+](=O)[O-])c1 as the compound, how does the activity, negative = inhibition read?
Answer: 15.7% [at 2.29 µM]
